Results on 66 molecules are retold here after ChEMBL document CHEMBL3988442, “University of Dundee, Small-Polar-MMV Screening Library” (2021).

Each structure is given as a SMILES string. Screen size: about 48,000 compounds; about 13,000 (27%) showed an effect of 50% or more. Some of the results follow.

This test relates to Wolbachia pipientis. The test can be described thus: Anti-Wolbachia Cell-Based Screen. On the set-up: scale not given: in the data most compounds retested in dose-response had high values. It counts as functional. To be noted: 5 µM.
Consider `COC(=O)[C@@H](NC(=O)c1coc(COc2cccc(F)c2)n1)C(C)C`, for which the “Percent Effect” value was -6.139%.
With `CC(C)Cc1cc(C(=O)NCC(O)c2ccc(F)cc2)n(C)n1` (stereo unspecified), the “Percent Effect” value is given as 0.3453%.
To `Cn1nccc1-c1ncc(-c2cc(C(=O)O)n(CC3CC3)c2)cn1` belongs 118.9%; to `CNc1cc(C(=O)N2CCCCC2CCn2ccnc2C)ccn1` (stereo unspecified), 14.21%.
For the molecule `COc1c(CNCc2ccc(Cn3cccn3)cc2)c(C)nn1C`, the “Percent Effect” value is recorded as -21.67%.
Regarding `CC1c2ncc(Cn3cccn3)n2CCN1Cc1ccc(F)cc1.O=C(O)C(F)(F)F` (stereo unspecified), the “Percent Effect” value was determined as 95.73%.
Consider `O=C(NCC(O)c1ccc(Cl)s1)c1ccoc1` (stereo unspecified), for which the “Percent Effect” value is listed as 3.126%.
With `O=C(c1cnccn1)N1C[C@@H]2OCC(=O)N(CC3CCCCC3)[C@@H]2C1`, the “Percent Effect” value is -4.007%.
For `Clc1cnccc1NCc1cccc(COC2CCOCC2)c1`, the “Percent Effect” value stood at -32.94%.
For `NC(=O)C(Nc1cccc(CO)c1)c1ccc(Br)cc1` (stereo unspecified), the “Percent Effect” value was -1.327%.
With `CCN(CC)CC(=O)NCc1cccnc1-n1cnc2ccccc21` the figure was -2.03%; with `COc1cccc(-c2n[nH]cc2CNCC2CCS(=O)(=O)C2)c1` (stereo unspecified), 9.215%; with `O=C(CNc1cccc2c1CCCC2)Nc1ccccc1Br`, 7.656%.
On to `Cc1ccc2c(n1)N(C)CCN(C(=O)NC(C)C)C2.O=C(O)C(F)(F)F`, for which the “Percent Effect” value is recorded as -4.064%.
For `O=C(NC(C(=O)Nc1cc[nH]n1)c1ccccc1)C1CCC1` (stereo unspecified), the “Percent Effect” value was found to be -26.62%.
With `CC(=O)N1CC(=O)N(c2cnn(C)c2)CC12CCN(Cc1ccsc1)C2.O=C(O)C(F)(F)F.O=C(O)C(F)(F)F` (stereo unspecified), the “Percent Effect” value is 4.027%.
Consider `COc1ccc(OC)c(S(=O)(=O)NC(=O)C(C)OC)c1` (stereo unspecified), for which the “Percent Effect” value is recorded as 1.842%.
Take `CCCc1nccn1-c1cccc(CN2CCCC2)c1`: the “Percent Effect” value is on record as -15.07%.
In the case of `CCc1c(C)sc(NC(=O)CN2CCN(CC)CC2)c1C(=O)OC`, the “Percent Effect” value came out at -10.89%.
As for `O=C(CCOc1cccc(F)c1)N1CCCC(n2cccn2)C1` (stereo unspecified), the “Percent Effect” value was found to be 114%.
Consider `CC(C)N(C)Cc1noc2c1CN(C(=O)c1cnccn1)CC2`, for which the “Percent Effect” value came out at -8.266%.
With `Cn1cncc1-c1nnc([C@H]2CCN(CC(C)(C)C)C2)o1`, the “Percent Effect” value was -4.073%.
As for `COCC1CN(C(=O)Nc2cc(-n3cccc3)ccc2F)CCO1` (stereo unspecified), the “Percent Effect” value worked out at 0.4358%.
To `COc1ccccc1N1CCN(C(=O)CCn2ccnc2C)CC1(C)C` belongs 3.273%; to `CCCN(c1ccccc1C(=O)O)S(=O)(=O)c1ccc2ccccc2c1`, -7.662%; to `Cc1ncc(C(=O)N2CCCC(n3cccn3)C2)s1` (stereo unspecified), 111.9%.
In the case of `O=C(O)C(F)(F)F.O=C(c1ccsc1)N1CCO[C@@H]2CN(Cc3cccs3)C[C@@H]2C1`, the “Percent Effect” value is listed as 14.76%.
In the case of `O=C(CO)N1CCC(c2ccnc(Nc3cc(C(F)(F)F)ccn3)n2)C1` (stereo unspecified), the “Percent Effect” value turned out to be 149.1%.
In the case of `CN(CC(=O)NC1CCOCC1)C1CCCN(c2cccnn2)C1` (stereo unspecified), the “Percent Effect” value is recorded as 137.1%.
`COc1cc2ccccc2cc1C(=O)N1CCCC(c2nncn2C)C1` (stereo unspecified): the “Percent Effect” value was determined as 138.9%.
With `CN(c1nccc(-c2cnc3sccn3c2=O)n1)C1CCCCC1`, the “Percent Effect” value was determined as 92.84%.
Take `Cc1nc(C)n(CC2CCCN(CCCOc3ccccc3)C2)n1` (stereo unspecified): the “Percent Effect” value was -19.22%.
As for `COc1cc2ccn(CCCO)c(=O)c2cc1F`, the “Percent Effect” value is on record as -13.96%.
Consider `N#Cc1cc(F)ccc1Cn1cncn1`, for which the “Percent Effect” value is 9.511%.
For `CC(=O)N1CCC(C(=O)N(CC(F)F)c2cccc(Cl)c2)CC1`, the “Percent Effect” value is reported as 3.709%.
With `O=C(C1CCCO1)N1CCC2(CC1)COCCN2CC1CC1` (stereo unspecified) the figure was 91.17%.
For `CCOc1cc(C(=O)N2CCCC(c3noc(C)n3)C2)ccc1OC` (stereo unspecified), the “Percent Effect” value was found to be 123.2%.
For `COc1ccccc1C(=O)N(C)Cc1nnc2ccccn12`, the “Percent Effect” value came to 155.2%.
With `CC(CNC(=O)c1cc(-n2cccn2)ccn1)Cn1ccnc1` (stereo unspecified) the figure was -5.602%.
To `O=C1NCC[C@]12CN(Cc1ccco1)C[C@H]2c1ccccc1` belongs 13.69%.
On to `CC(C)CC(=O)Nc1c(-c2ccc(F)cc2)ncn1C`, for which the “Percent Effect” value is 20.71%.
With `Cl.O=C(O)[C@@H]1CCCN1c1nccc(Nc2ccccc2)n1`, the “Percent Effect” value was 110.6%.
Regarding `CN1CCCC(c2cccc(CCC(=O)NCC3(C)COC3)n2)C1` (stereo unspecified), the “Percent Effect” value is given as 99.75%.
As for `Cc1cc(C(=O)N2C[C@@H](CN3CCOCC3)C[C@H](CO)C2)nc(C)n1`, the “Percent Effect” value is given as -2.252%.
To `Cc1nc(CN2CCCC(N(C)CC(=O)Nc3cccnc3)C2)no1` (stereo unspecified) belongs 13.61%; to `OCC1(Cc2ccc(F)cc2F)CCCN(Cc2ccncc2)C1` (stereo unspecified), -2.33%; to `CCN1CCN(C[C@H]2CC[C@@H](Cc3ccc4c(c3)OCO4)O2)CC1`, 15.13%.
As to `CC(=O)N1CC[C@@]2(O)CCCC[C@H]2[C@@H]1c1ccc2c(c1)OCO2`, the “Percent Effect” value amounted to 121.2%.
For the molecule `O=C(c1ccc(-n2cnnc2)cc1Cl)N1CCCC(O)(CO)CC1` (stereo unspecified), the “Percent Effect” value worked out at 1.549%.
Regarding `O=C(O)CCC(=O)N1CCC(c2noc3cc(F)ccc23)CC1`, the “Percent Effect” value is reported as 117.2%.
For `Cc1cccc(C(C)(C)CNC(=O)CN(C)S(=O)(=O)c2cccnc2)c1`, the “Percent Effect” value is listed as 4.775%.
On to `CN1C(=O)CO[C@H](c2ccc(NC(=O)c3cccc(F)c3)cc2)[C@H]1CO`, for which the “Percent Effect” value is reported as 11.75%.
With `O=C(NS(=O)(=O)Cc1cc(-c2ccccc2)no1)C1CCOCC1`, the “Percent Effect” value was -7.495%.
With `CCc1n[nH]c(C2CN(Cc3nccn3CC)CCO2)n1` (stereo unspecified), the “Percent Effect” value is given as -1.514%.
Regarding `NC(=O)CN1CCC(C(=O)N2CCCC(OCc3cccnc3)C2)CC1` (stereo unspecified), the “Percent Effect” value is reported as -8.18%.
For `Cc1cc(C(=O)N2CCN(c3nc4c(C)cccc4s3)CC2)no1`, the “Percent Effect” value was found to be 128.5%.
Consider `COCCOc1ncccc1C(=O)Nc1c(C)cnn1CC1CC1`, for which the “Percent Effect” value was -11.28%.
To `CCC(=O)NC1CCCN(Cc2ccc(-n3ccnc3)cc2)C1` (stereo unspecified) belongs 12%.
In the case of `CN(Cc1ccc(N(C)C)cc1)C(=O)NCc1nnc2n1CCC2`, the “Percent Effect” value amounted to 115.6%.
With `CCCc1nn(C2CCN(C(C)C)C2=O)c(=O)o1` (stereo unspecified) the figure was -9.274%; with `COc1ccc(CNc2c(C)nn(C(C)C)c2C)cc1OC.Cl`, 8.952%; with `O=C1CCOC[C@]2(CN(Cc3ccccc3)C[C@H]2c2ccccc2F)N1`, 94.73%.
With `N#CCCN(C(=O)COC1CCCC1)C1CC1` the figure was -11.78%; with `CCN(CC)CCNC(=O)c1ccn(COc2cc(C)cc(C)c2)n1`, 5.075%.
As to `Fc1ccc(CN2CCCC2Cn2cncn2)c2ncccc12` (stereo unspecified), the “Percent Effect” value is reported as 11.89%.
With `O=C(C1CC1)N1CCC2(CCN(Cc3cccc(F)c3)CC2)CC1.O=C(O)C(F)(F)F` the figure was 10.09%.
